This is an account of results in PubChem BioAssay (NCI).

About 79,000 compounds went through this panel and 15% of them were active in at least one assay; those are over-represented in the sample as a whole. Unmarked numbers belong to inactive results. Calls of active or inactive are those of the source. No stated cut-off is given here; in the data, active means growth inhibition above about 70%; inactive means the rest.

Test [1] is described as follows: NCI Yeast Anticancer Drug Screen. Data for the rad50 strain (AID 155).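 Further: 0% = growth of vehicle-only cultures of the same strain.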 To be noted: S. cerevisiae rad50 strain growth inhibition, active compounds read high. The method in brief:
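Cells are treated with compound, grown, and their growth is then scored against vehicle-only cultures of the same repair-deficient yeast strain.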

Test [2] in a line: NCI Yeast Anticancer Drug Screen. Data for the mec2-1 strain (AID 157). The following applies: S. cerevisiae mec2-1 strain, active compounds read high. A digest of the protocol: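 Vehicle-treated cultures served as reference for growth inhibition of compound-exposed mec2-1 yeast.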
Test [3] is described as follows: NCI Yeast Anticancer Drug Screen. Data for the sgs1 mgt1 strain (AID 161).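 Further: 0% = growth of cultures given vehicle only.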 To be noted: S. cerevisiae sgs1 mgt1 strain, active compounds read high. The method in brief: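 Inhibition of yeast growth, normalised to vehicle-treated controls, is reported for a strain bearing genetic alterations in DNA damage repair.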
The nature of test [4]: NCI Yeast Anticancer Drug Screen. Data for the cln2 rad14 strain (AID 165).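 Further: 0% = growth equal to vehicle treated cultures.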 To be noted: S. cerevisiae cln2 rad14 strain, active compounds read high. A digest of the protocol:
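Each compound was tested on cln2 rad14 yeast. Inhibition of growth was calculated against vehicle-exposed controls.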

A short description of test [5]: NCI Yeast Anticancer Drug Screen. Data for the bub3 strain (AID 167). The following applies: S. cerevisiae bub3 mutant strain, active compounds read high. The method in brief:
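Part of a panel of yeast mutants defective in DNA damage repair or cell cycle regulation. Each strain is grown with compound, and inhibition is calculated relative to solvent-treated cultures.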

A short description of test [6]: NCI Yeast Anticancer Drug Screen. Data for the mlh1 rad18 strain (AID 175). The following applies: S. cerevisiae mlh1 rad18 strain growth inhibition, active compounds read high. The method in brief:
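Vehicle-treated cultures served as the reference for growth inhibition in a yeast strain carrying DNA damage repair alterations exposed to each compound.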

Setting [7] is: at 5.0 µM (retest, dose inferred, filed as 0.5).
[8] abbreviates: at 50.0 µM (retest, dose inferred, filed as 5.0).

As to `CCCCN(CCCC)/N=C\C1=C2NC(=O)/C(C)=C\C=C/C(OC)C(OC(N)=O)/C(C)=C/C(C)C(O)C(OC)CC(C)CC(=C(OC)C1=O)C2=O` (configuration not stated), the growth inhibition in test [1] (setting [7]) is 2%; in test [1] (setting [8]), 81% (active); in test [1] (at 50.0 µM), 54.4%; in test [2] (setting [7]) it was -2%; in test [2] (setting [8]) it was 87% (active); in test [2] (at 50.0 µM), 48.4%. For the same molecule, the growth inhibition was -4% in test [3] (setting [7]); 89% (active) in test [3] (setting [8]); 47.9% in test [3] (at 50.0 µM); -8% in test [4] (setting [7]); 78% (active) in test [4] (setting [8]); 47.6% in test [4] (at 50.0 µM). For the same molecule, the growth inhibition in test [5] (setting [7]) is -3%; in test [5] (setting [8]), 32%; in test [5] (at 50.0 µM), 44%; in test [6] (setting [7]), -2%; in test [6] (setting [8]), 80% (active); in test [6] (at 50.0 µM) it was 60.5%.

With `Cc1nc(Cl)nc(N)c1[N+](=O)[O-]`, the growth inhibition in test [1] (setting [7]) is 2%; in test [1] (setting [8]) it was 44%; in test [1] (at 50.0 µM), 53.8%; in test [2] (setting [7]), 8%; in test [2] (setting [8]), 55%; in test [2] (at 50.0 µM) it was 44.1%. For the same molecule, the growth inhibition in test [3] (setting [7]) was 3%; in test [3] (setting [8]), 30%; in test [3] (at 50.0 µM), 24.8%; in test [4] (setting [7]), -3%; in test [4] (setting [8]) it was 19%; in test [4] (at 50.0 µM), 10.8%. Further, the growth inhibition in test [5] (setting [7]) was -6%; in test [5] (setting [8]), 31%; in test [5] (at 50.0 µM) it was 22.9%; in test [6] (setting [7]), 6%; in test [6] (setting [8]) it was 41%; in test [6] (at 50.0 µM), 45.1%.

On to `CCCCCCCCCCCCCCCC1=NCCN1C`, for which the growth inhibition in test [1] (setting [7]) was 14%; in test [1] (setting [8]), 99% (active); in test [1] (at 50.0 µM) it was 99.1% (active); in test [2] (setting [7]), 9%; in test [2] (setting [8]), 100% (active); in test [2] (at 50.0 µM) it was 99.5% (active). Further, the growth inhibition in test [3] (setting [7]) is 29%; in test [3] (setting [8]), 99% (active); in test [3] (at 50.0 µM), 54.9%; in test [4] (setting [7]), 15%; in test [4] (setting [8]) it was 98% (active); in test [4] (at 50.0 µM), 96.5% (active). Further, the growth inhibition was 48% in test [5] (setting [7]); 99% (active) in test [5] (setting [8]); 99.3% (active) in test [5] (at 50.0 µM); 16% in test [6] (setting [7]); 99% (active) in test [6] (setting [8]); 98.9% (active) in test [6] (at 50.0 µM).

In the case of `Cc1ccc(OCC2CO2)c(Br)c1` (configuration not stated), the growth inhibition in test [1] (setting [7]) is 11%; in test [1] (setting [8]), 66%; in test [1] (at 50.0 µM) it was 78.2% (active); in test [2] (setting [7]), 1%; in test [2] (setting [8]), 19%; in test [2] (at 50.0 µM), 5.95%. Also, the growth inhibition was 15% in test [3] (setting [7]); 71% (active) in test [3] (setting [8]); 49.6% in test [3] (at 50.0 µM); 4% in test [4] (setting [7]); 15% in test [4] (setting [8]); -44.6% in test [4] (at 50.0 µM). For the same molecule, the growth inhibition is -1% in test [5] (setting [7]); 1% in test [5] (setting [8]); -13.2% in test [5] (at 50.0 µM); 17% in test [6] (setting [7]); 84% (active) in test [6] (setting [8]); 24.1% in test [6] (at 50.0 µM).

As to `N=C(N)SC1c2ccccc2-c2ccc(N)cc21` (configuration not stated), the growth inhibition was 17% in test [1] (setting [7]); 95% (active) in test [1] (setting [8]); 98% (active) in test [1] (at 50.0 µM); 4% in test [2] (setting [7]); 75% (active) in test [2] (setting [8]); 98.4% (active) in test [2] (at 50.0 µM). Also, the growth inhibition in test [3] (setting [7]) is -1%; in test [3] (setting [8]), 77% (active); in test [3] (at 50.0 µM) it was 98.5% (active); in test [4] (setting [7]), -4%; in test [4] (setting [8]) it was 81% (active); in test [4] (at 50.0 µM) it was 96.8% (active). Moreover, the growth inhibition in test [5] (setting [7]) is 0%; in test [5] (setting [8]), 86% (active); in test [5] (at 50.0 µM) it was 97% (active); in test [6] (setting [7]), 12%; in test [6] (setting [8]) it was 95% (active); in test [6] (at 50.0 µM), 97.8% (active).

For `Nc1ccc(-c2ccc(N)cc2S(=O)(=O)O)c(S(=O)(=O)O)c1`, the growth inhibition in test [1] (setting [7]) is 2%; in test [1] (setting [8]) it was 0%; in test [1] (at 50.0 µM) it was -27.6%; in test [2] (setting [7]), 0%; in test [2] (setting [8]) it was -5%; in test [2] (at 50.0 µM) it was -14.2%. The growth inhibition in test [3] (setting [7]) was -1%; in test [3] (setting [8]), -1%; in test [3] (at 50.0 µM), -5.9%; in test [4] (setting [7]), -2%; in test [4] (setting [8]), -5%; in test [4] (at 50.0 µM) it was 23.4%. Further, the growth inhibition in test [5] (setting [7]) is 2%; in test [5] (setting [8]), 7%; in test [5] (at 50.0 µM), 1.8%; in test [6] (setting [7]), -7%; in test [6] (setting [8]) it was -4%; in test [6] (at 50.0 µM), -38.7%.

Take `CCN(CC)C(C)(C)C(=O)/C=C/c1ccc(Cl)c(Cl)c1`: the growth inhibition was 13% in test [1] (setting [7]); 97% (active) in test [1] (setting [8]); 92.7% (active) in test [1] (at 50.0 µM); 3% in test [2] (setting [7]); 97% (active) in test [2] (setting [8]); 99.2% (active) in test [2] (at 50.0 µM). The growth inhibition in test [3] (setting [7]) is 6%; in test [3] (setting [8]), 97% (active); in test [3] (at 50.0 µM), 82.7% (active); in test [4] (setting [7]), -8%; in test [4] (setting [8]), 96% (active); in test [4] (at 50.0 µM), 47.9%. The growth inhibition was 5% in test [5] (setting [7]); 98% (active) in test [5] (setting [8]); 96% (active) in test [5] (at 50.0 µM); 0% in test [6] (setting [7]); 95% (active) in test [6] (setting [8]); 95% (active) in test [6] (at 50.0 µM).

Consider `Oc1ccc(C(c2ccccc2)(c2ccccc2)c2ccccc2)cc1O`, for which the growth inhibition in test [1] (setting [7]) is -8%; in test [1] (setting [8]) it was 99% (active); in test [1] (at 50.0 µM), 98.2% (active); in test [2] (setting [7]), -2%; in test [2] (setting [8]), 100% (active); in test [2] (at 50.0 µM) it was 98.7% (active). Also, the growth inhibition is -4% in test [3] (setting [7]); 99% (active) in test [3] (setting [8]); 98.3% (active) in test [3] (at 50.0 µM); 0% in test [4] (setting [7]); 97% (active) in test [4] (setting [8]); 97.4% (active) in test [4] (at 50.0 µM). In addition, the growth inhibition in test [5] (setting [7]) is -4%; in test [5] (setting [8]) it was 99% (active); in test [5] (at 50.0 µM) it was 98% (active); in test [6] (setting [7]), 0%; in test [6] (setting [8]), 99% (active); in test [6] (at 50.0 µM) it was 98% (active).

Regarding `Cc1c(C)c(NC(=O)/C=C/C(=O)O)c(C)c(C)c1NC(=O)/C=C\C(=O)O`, the growth inhibition in test [1] (setting [7]) was -14%; in test [1] (setting [8]), 14%; in test [1] (at 50.0 µM), 61.7%; in test [2] (setting [7]) it was -6%; in test [2] (setting [8]), 37%; in test [2] (at 50.0 µM) it was 88.8% (active). Moreover, the growth inhibition was -13% in test [3] (setting [7]); 11% in test [3] (setting [8]); 89.9% (active) in test [3] (at 50.0 µM); 7% in test [4] (setting [7]); 11% in test [4] (setting [8]); 42.2% in test [4] (at 50.0 µM). In addition, the growth inhibition in test [5] (setting [7]) is -4%; in test [5] (setting [8]), 35%; in test [5] (at 50.0 µM) it was 86.3% (active); in test [6] (setting [7]) it was -31%; in test [6] (setting [8]) it was 58%; in test [6] (at 50.0 µM), 59.6%.
